Assay outcomes (PubChem BioAssay)
Rows were chosen to be rich in hits. Some 1.6% of all compounds tested hit in one or more screens of this group.
Sa RN4220 lethal – S. aureus RN4220 growth inhibition | 330,000 tested, 0.33% active | inhibition, % (concentration not given with the values) | OD600, 16 h | AID 1259311; in the data active = inhibition above about 85%;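 also: plate controls were untreated cells for no effect and reference antibiotic for full effect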
ugtP null kill – kills S. aureus RN4220 lacking UgtP. S. aureus RN4220 ugtP deletion, OD600 growth, 16 h. 330,000 tested, 0.54% active. AID 1259309. growth inhibition, % (test concentration not listed); in the data active = growth inhibition above about 68%;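 also: plate controls were untreated wells for no effect and antibiotic for full effect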
BJeLR lethal – BJeLR cell viability loss | BJeLR (HRASV12) viability, CellTiter-Glo ATP luminescence, 48 h | AID 1554 | 300,000 tested, 0.17% active | inhibition, % (no concentration beside the values); in the data active = inhibition above about 50%
PfHsp40 yeast – compounds rescuing yeast from Plasmodium falciparum HSP40 toxicity. S. cerevisiae expressing PfHsp40, growth rescue, ATP luminescence. growth rescue, % at 12.5 µM. 340,000 tested, 0.68% active. AID 504582; in the data active = growth rescue above about 28%, passing the limit was not always enough;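 also: yeast W303a lacking pdr1 and pdr3 grown in galactose medium; growth measured after three days at 30 °C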
CCHF vOTU inh-1 – CCHFV vOTU protease inhibition; Pep-AMC fluorescence; inhibition, % at 11.5 µM; 370,000 tested, 0.55% active; also: 0% = vehicle wells with enzyme and 100% = no enzyme wells
CCHF vOTU inh-2 – confirmation of CCHF virus vOTU protease inhibitors; shares compounds with CCHF vOTU inh-1; inhibition, % at 11.5 µM; 1,900 tested, 17% active; AID 686976; Recombinant CCHFV vOTU, Pep-AMC fluorescence
* = called active by the depositor; x = no result given. Rule as the data show it, unless noted: active = inhibition above about 30%; inactive = the rest.

SMILES | Sa RN4220 lethal | ugtP null kill | BJeLR lethal | PfHsp40 yeast | CCHF vOTU inh-1 | CCHF vOTU inh-2
Cn1ncc2c(ON=C(N)c3ccc(C(F)(F)F)cc3)ncnc21 | 2 | 1 | x | x | x | x
COc1cc(NS(=O)(=O)c2ccc(Nc3nc(-c4ccccc4)cs3)cc2)nc(OC)n1 | 9 | 10 | 0 | 0 | 36* | 15
CCOC(=O)c1c2c(n(Cc3ccccc3)c1C)C(=O)C(=O)c1ccccc1-2 | x | x | x | -1 | 102* | 102*
O=C(NNc1cccc(Cl)n1)Nc1ccc(Cl)cc1 | 2 | 1 | 1 | 0 | 42* | -16
Cc1ccccc1OCCOc1cccc(C=NNC(=O)Cc2nnc(N)s2)c1 | 2 | 10 | x | x | x | x
CC(C)(C)OC(=O)N1CCCC1CO (stereo not drawn) | 4 | -4 | x | x | x | x
COC1=C(Br)C(=O)c2nc(C)ccc2C1=O | x | x | x | x | 115* | 83*
Cc1ccc(CN(C)C(=O)c2cccc(S(=O)(=O)N3CCc4ccccc43)c2)cc1 | 9 | -3 | x | -1 | 9 | x
CN1OC[C@@H]2CN(C(=O)c3ccc([N+](=O)[O-])cc3)[C@H](c3ccccc3Br)C[C@@H]21 | x | x | x | x | 39* | -16
O=C(/C=C/c1ccc(O)cc1)c1ccc(NC2=C(N3CCCCC3)C(=O)c3ccccc3C2=O)cc1 | 26 | -12 | 13 | -1 | 84* | 60*
CC(=O)N(N=C1Sc2ccccc2C1=O)c1ccccc1 | 1 | 1 | x | x | x | x
COc1cc(C)ccc1Oc1nc(-c2ccccc2O)nc2ccccc12 | -4 | 3 | 7 | 0 | 32* | -1
C=CCn1c(-c2cccc3ccccc23)n[nH]c1=S | 8 | 1 | -13 | 1 | -5 | x
CC(C)(C)NC(=O)CCN(N=Cc1ccc([N+](=O)[O-])o1)C1=NS(=O)(=O)c2ccccc21 | 47 | 36 | x | x | x | x
Clc1ccc(-n2cccc2C=Nn2cnnc2)cc1 | -1 | 1 | x | x | x | x
Cc1ccc(NC(=O)COC(=O)C2C3CC4OC(=O)C2C4C3)cc1 (stereo not drawn) | -1 | 7 | -11 | -1 | 40* | -22
COc1cc2c(cc1OC)-c1c(OC)c(OC)cc3c1[C@H](C2)N(C)CC3 | x | x | -3 | 0 | 89* | 79*
Cc1ccccc1NC(=O)CC1SC(=Nc2nccs2)N(C)C1=O (stereo not drawn) | -1 | 1 | x | x | x | x
CCc1nnc(N/N=C/c2ccccc2Cl)n1N | x | x | 1 | -1 | 84* | -16
CC(=O)c1cc(O)c2ccccc2c1O | 7 | 7 | 4 | -1 | 37* | -9
COCCCN1C(=O)C(CC(=O)NCCN2CCOCC2)CC(C(=O)N2CCCCCC2)=C1C (stereo not drawn) | x | x | x | x | -5 | x
COc1ccc([C@H]2CC(=O)C=C(/C=C/c3ccccc3)C2)cc1OC | x | x | x | 4 | 30* | 8
Cc1[nH]c2ccccc2c1C=NNC(=O)c1cccc(Br)c1 | -3 | -4 | x | x | x | x
CCCCN1C(=N)N([C@@H](CCC)CN2CCC[C@H]2CN2C(N)=NC[C@@H]2Cc2ccccc2)C[C@H]1[C@H](C)CC | x | x | x | 2 | 13 | x
O=C(CC1(O)C(=O)Nc2ccccc21)c1ccccc1 (stereo not drawn) | 3 | 7 | -8 | 0 | 0 | x
SMILES | Sa RN4220 lethal | ugtP null kill | BJeLR lethal | PfHsp40 yeast | CCHF vOTU inh-1 | CCHF vOTU inh-2
COc1ccc(/C=N/Nc2nnc(C)n2N)cc1OC | x | x | 7 | -1 | 91* | 4
Cc1nc2c(nc1C)C(=O)c1ccccc1C2=O | x | x | x | -2 | 32* | 21
Cc1ccc(C)c(-c2cc(C(=O)NNC(=S)NCC(C)C)c3ccccc3n2)c1 | 17 | 20 | -1 | 82* | 34* | -17
CCCN1C(=O)C(=Cc2cc(C)n(C)c2C)SC1=Nc1ccc(OC)cc1 | 0 | 49 | x | x | x | x
CCOc1ccc(N(C(C)C(=O)NN=C(C)C(C)(C)C)S(C)(=O)=O)cc1 (stereo not drawn) | 2 | -1 | x | x | x | x
Cc1ccc(C)c(-n2c3nc(=O)[nH]c(=O)c-3cc3cc([N+](=O)[O-])ccc32)c1 | 2 | -16 | x | -1 | 79* | 4
CCOC(=O)C=c1sc(=Cc2ccc(C#N)cc2)c(=O)n1CC(=O)Nc1cccc(C)c1C | -4 | 4 | x | x | x | x
Cc1ccc(C2(c3ccc(C)cc3)CC2C(=O)Nc2ccc([N+](=O)[O-])cc2O)cc1 (stereo not drawn) | 101* | 100* | 28 | 273* | 34* | -5
CCOc1cc(/C=C2/C(=O)N(c3ccccc3)N=C2C)ccc1OC(=O)c1ccco1 | 7 | 3 | -1 | 0 | 68* | -2
O=S(=O)(Nc1c(S(=O)(=O)c2ccccc2)c2nc3ccccc3nc2n1C1CCCCC1)c1ccccc1 | 4 | -10 | 9 | -1 | 94* | 64*
CC(C)C1NC2(C(=O)c3ccccc3C2=O)C2C(=O)N(c3ccc(F)cc3)C(=O)C12 (stereo not drawn) | -4 | -9 | 0 | 0 | 52* | -22
CC(=O)n1cc(C2C=C(C(=O)N3CCN(C)CC3)OC(OCc3ccc(CO)cc3)C2)c2ccccc21 (stereo not drawn) | 3 | -1 | x | x | x | x
O=c1c(=Cc2ccco2)sc2n1CN(c1cccc(Br)c1)CN=2 | 0 | 0 | x | x | x | x
CN1CCN(c2ccc([N+](=O)[O-])c3no[n+]([O-])c23)CC1 | 56 | 98* | 71* | 5 | 35* | 21
Fc1cccc(F)c1C=NN1CCOCC1 | 7 | 6 | x | x | x | x
O=C(NC(Nc1nc2ccc([N+](=O)[O-])cc2s1)(C(F)(F)F)C(F)(F)F)c1cccnc1 | 41 | 29 | 34 | -1 | 18 | x
COc1ccc(C2CC(=O)C=C(c3ccc(F)cc3OCc3ccccc3)C2)cc1 (stereo not drawn) | 3 | 6 | x | x | x | x
CCCCC[C@@H](C)N1C[C@@H](COCc2ccccc2)Oc2cc(N3CCC[C@@H]3CO)ccc2S1(=O)=O | x | x | x | x | 35* | 8
O=C(O)CCC(=NNC(=O)CNC(=O)/C=C/c1ccccc1)c1ccccc1 | 20 | 3 | x | x | x | x
Cc1nc(N2CCC(C)CC2)c2c(C)c(C(=O)Nc3cccc(C(F)(F)F)c3)sc2n1 | 4 | -17 | -2 | -1 | -6 | x
CCC(=O)Nc1sccc1C(=O)OC | 4 | 4 | 2 | 0 | x | x
O=C(/C=C\Nc1ccccc1Br)c1ccc2c(c1)OCO2 | -4 | 7 | 2 | 1 | 32* | -6
O=C(NC(=S)Nc1ccc(S(=O)(=O)Nc2nccs2)cc1)c1ccc(F)c(F)c1 | 14 | 97* | -6 | -2 | 42* | -11
COC(=O)C1=C(c2c(C)noc2C)CC2CCC1N2C(=O)NC(C)C (stereo not drawn) | 2 | -11 | x | x | x | x
CCOC(=O)C1=C(C)OC(=CC=Cc2ccccc2)C1=O | x | x | x | x | 30* | -9
CC(=O)Nc1ccc(S(=O)(=O)NC2=C(N3CCN(C)CC3)C(=O)c3ccccc3C2=O)cc1 | 8 | 3 | 7 | -1 | 53* | 30*
